# Reference: PubChem BioAssay AID1159580 (chemical genetic matrix, 2015)
# Values joined by “and” are separate entries in the source; they are usually repeats but may differ in a detail not shown here. Identical values can stand only once. Among all 5,500 compounds or so, about 2,000 (36%) were called active. Not shown: some 18% with an inconclusive outcome. Rule as the data show it: active = normalized growth mostly below about 0.91 (no sharp cut-off); inconclusive = no clear call, values can overlap the other calls; inactive = mostly above about 0.92. The list shows a part of the results.
# Assay: chemical genetic growth profiling, strain panel (AID 1159580);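 also: tested at 20 µM; growth read once vehicle control cultures reached saturation at 30 °C; 1 = growth at the plate median or of vehicle wells; lower values mean less growth of the strain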
# Conditions: S. cerevisiae deletion strains, growth OD
compound,measurement,setting,value
Cc1cccc(Nc2ccccc2C(=O)O)c1C,normalized growth,"locus YAL013W, strain DEP1, stronger effect = lower value",0.89 (active)
same,normalized growth,"locus YAL021C, strain ccr4, stronger effect = lower value",0.934 (inactive)
same,normalized growth,"locus YAL026C, strain drs2, stronger effect = lower value",0.929 (inactive)
same,normalized growth,"locus YAL030W, strain snc1, stronger effect = lower value",0.913 (active)
same,normalized growth,"locus YBL061C, strain skt5, stronger effect = lower value",0.924 (inactive)
same,normalized growth,"locus YBR009C, strain hhf1, stronger effect = lower value",0.951 (inactive)
same,normalized growth,"locus YBR021W, strain FUR4, stronger effect = lower value",0.853 (inactive)
same,normalized growth,"locus YBR023C, strain chs3, stronger effect = lower value",0.919 (inactive)
same,normalized growth,"locus YBR171W, strain sec66, stronger effect = lower value",0.843 (active)
same,normalized growth,"locus YBR229C, strain ROT2, stronger effect = lower value",0.912 (active)
same,normalized growth,"locus YBR231C, strain swc5, stronger effect = lower value",0.915 (inactive)
same,normalized growth,"locus YBR279W, strain paf1, stronger effect = lower value",0.921 (active)
same,normalized growth,"locus YCL011C, strain gbp2, stronger effect = lower value",0.922 (inactive)
same,normalized growth,"locus YCL016C, strain dcc1, stronger effect = lower value",0.913 (active)
same,normalized growth,"locus YCL029C, strain bik1, stronger effect = lower value",0.907 (active)
same,normalized growth,"locus YCL061C, strain MRC1, stronger effect = lower value",0.894 (active)
same,normalized growth,"locus YCL069W, strain vba3, stronger effect = lower value",0.912 (active)
same,normalized growth,"locus YCR088W, strain abp1, stronger effect = lower value",0.895 (active)
same,normalized growth,"locus YDL005C, strain med2, stronger effect = lower value",0.946 (inactive)
same,normalized growth,"locus YDL035C, strain GPR1, stronger effect = lower value",0.921 (inactive)
same,normalized growth,"locus YDL040C, strain nat1, stronger effect = lower value",0.92 (active)
same,normalized growth,"locus YDL074C, strain BRE1, stronger effect = lower value",0.898 (inactive)
same,normalized growth,"locus YDL101C, strain DUN1, stronger effect = lower value",0.994 (inactive)
same,normalized growth,"locus YDL134C, strain PPH21, stronger effect = lower value",0.904 (inactive)
same,normalized growth,"locus YDL185W, strain tfp1, stronger effect = lower value",0.984 (inactive)
same,normalized growth,"locus YDL192W, strain arf1, stronger effect = lower value",0.834 (active)
same,normalized growth,"locus YDR001C, strain nth1, stronger effect = lower value",0.893 (active)
same,normalized growth,"locus YDR069C, strain doa4, stronger effect = lower value",0.988 (inactive)
same,normalized growth,"locus YDR101C, strain arx1, stronger effect = lower value",0.885 (active)
same,normalized growth,"locus YDR137W, strain rgp1, stronger effect = lower value",0.739 (active)
same,normalized growth,"locus YDR150W, strain NUM1, stronger effect = lower value",0.894 (active)
same,normalized growth,"locus YDR159W, strain sac3, stronger effect = lower value",0.898 (inactive)
same,normalized growth,"locus YDR162C, strain NBP2, stronger effect = lower value",0.806 (active)
same,normalized growth,"locus YDR195W, strain ref2",1.08 (inactive)
same,normalized growth,"locus YDR297W, strain sur2, stronger effect = lower value",0.912 (active)
same,normalized growth,"locus YDR318W, strain mcm21, stronger effect = lower value",0.882 (active)
same,normalized growth,"locus YDR334W, strain swr1, stronger effect = lower value",0.908 (inactive)
same,normalized growth,"locus YDR335W, strain msn5, stronger effect = lower value",0.923 (inactive)
same,normalized growth,"locus YDR388W, stronger effect = lower value",0.869 (active)
same,normalized growth,"locus YDR392W, strain spt3, stronger effect = lower value",0.593 (active)
same,normalized growth,"locus YDR502C, strain sam2, stronger effect = lower value",0.864 (active)
same,normalized growth,"locus YEL003W, strain gim4, stronger effect = lower value",0.937 (inactive)
same,normalized growth,"locus YEL037C, strain rad23, stronger effect = lower value",0.909 (active)
same,normalized growth,"locus YEL061C, strain CIN8 (second series), stronger effect = lower value",0.887 (active)
same,normalized growth,"locus YEL061C, strain CIN8, stronger effect = lower value",0.904 (active)
same,normalized growth,"locus YER015W, strain faa2, stronger effect = lower value",0.936 (inactive)
same,normalized growth,"locus YER016W, strain bim1, stronger effect = lower value",0.918 (active)
same,normalized growth,"locus YER110C, stronger effect = lower value",0.859 (active)
same,normalized growth,"locus YER111C, strain swi4, stronger effect = lower value",0.907 (active)
same,normalized growth,"locus YER155C, strain BEM2 (second series), stronger effect = lower value",0.904 (inactive)
same,normalized growth,"locus YER155C, strain BEM2, stronger effect = lower value",0.868 (active)
same,normalized growth,"locus YER167W, strain BCK2, stronger effect = lower value",0.867 (active)
same,normalized growth,"locus YFR010W, strain ubp6, stronger effect = lower value",0.986 (inactive)
same,normalized growth,"locus YGL078C, strain dbp3, stronger effect = lower value",0.959 (inactive)
same,normalized growth,"locus YGL086W, strain mad1, stronger effect = lower value",0.884 (active)
same,normalized growth,"locus YGL167C, strain pmr1, stronger effect = lower value",0.851 (active)
same,normalized growth,"locus YGL173C, strain kem1, stronger effect = lower value",0.911 (inactive)
same,normalized growth,"locus YGL227W, strain vid30, stronger effect = lower value",0.917 (inactive)
same,normalized growth,"locus YGL240W, strain doc1, stronger effect = lower value",0.967 (inactive)
same,normalized growth,"locus YGL248W, strain PDE1, stronger effect = lower value",0.936 (inactive)
same,normalized growth,"locus YGL253W, strain hxk2, stronger effect = lower value",0.897 (active)
same,normalized growth,"locus YGR078C, strain PAC10, stronger effect = lower value",0.897 (inactive)
same,normalized growth,"locus YGR135W, strain pre9, stronger effect = lower value",0.858 (active)
same,normalized growth,"locus YGR229C, strain SMI1, stronger effect = lower value",0.729 (active)
same,normalized growth,"locus YGR252W, strain gcn5, stronger effect = lower value",0.854 (inactive)
same,normalized growth,"locus YHR013C, strain ard1, stronger effect = lower value",0.967 (inactive)
same,normalized growth,"locus YHR027C, strain rpn1, stronger effect = lower value",0.906 (active)
same,normalized growth,"locus YHR030C, strain SLT2, stronger effect = lower value",0.907 (active) and 0.891 (inactive)
same,normalized growth,"locus YHR079C, strain IRE1 (second series), stronger effect = lower value",0.887 (active)
same,normalized growth,"locus YHR079C, strain IRE1, stronger effect = lower value",0.883 (inactive)
same,normalized growth,"locus YHR094C, strain hxt1, stronger effect = lower value",0.872 (active)
same,normalized growth,"locus YHR129C, strain ARP1, stronger effect = lower value",0.911 (active)
same,normalized growth,"locus YHR142W, strain chs7, stronger effect = lower value",0.887 (inactive)
same,normalized growth,"locus YHR200W, strain rpn10, stronger effect = lower value",0.872 (active)
same,normalized growth,"locus YIL066C, strain RNR3, stronger effect = lower value",0.915 (inactive)
same,normalized growth,"locus YIL073C, strain SPO22, stronger effect = lower value",0.905 (inactive)
same,normalized growth,"locus YIL125W, strain kgd1, stronger effect = lower value",0.985 (inactive)
same,normalized growth,"locus YIR030C, strain dcg1, stronger effect = lower value",0.863 (active)
same,normalized growth,"locus YJL092W, strain hpr5, stronger effect = lower value",0.908 (active)
same,normalized growth,"locus YJL095W, strain BCK1 (second series), stronger effect = lower value",0.918 (active)
same,normalized growth,"locus YJL095W, strain BCK1, stronger effect = lower value",0.8 (inactive) and 0.923 (inactive)
same,normalized growth,"locus YJL115W, strain asf1, stronger effect = lower value",0.908 (inactive)
same,normalized growth,"locus YJL129C, strain trk1, stronger effect = lower value",0.697 (active)
same,normalized growth,"locus YJL134W, strain LCB3, stronger effect = lower value",0.894 (active)
same,normalized growth,"locus YJL154C, strain vps35, stronger effect = lower value",0.904 (active)
same,normalized growth,"locus YJL164C, strain tpk1, stronger effect = lower value",0.948 (inactive)
same,normalized growth,"locus YJL166W, strain qcr8, stronger effect = lower value",0.929 (inactive)
same,normalized growth,"locus YJL168C, strain set2, stronger effect = lower value",0.868 (active)
same,normalized growth,"locus YJL187C, strain SWE1 (second series), stronger effect = lower value",0.932 (inactive)
same,normalized growth,"locus YJL187C, strain SWE1, stronger effect = lower value",0.922 (active)
same,normalized growth,"locus YJR043C, strain POL32, stronger effect = lower value",0.942 (inactive)
same,normalized growth,"locus YJR066W, strain TOR1, stronger effect = lower value",0.81 (active)
